For some assays here: Potency and affinity values are given separately. The source made the active and inactive calls.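 Rule for the calls, unless noted: active = primary screen active and over 50% activation in each of two duplicate runs; inactive = the rest.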
Columns and labels:
[1] = tested on: TRPC4 beta (transient receptor potential cation channel C4), mouse; experiment: TRPC4 cation channel opening, retest – cell-based, Fluo4 calcium, HEK293 TRPC4beta/mu-opioid, duplicates, 10 µM, confirmation (AID 2426;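 active = fluorescence ratio normalized to control raised more than 50% in primary screen plus both repeat runs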); settings: Fluo4 calcium fluorescence, at 10 µM; hits give high values
[2] = tested on: transient receptor potential cation channel C4 beta (TRPC4), mouse; experiment: TRPC4 cation channel opening, second retest – cell-based, second round, Fluo4, HEK293 TRPC4beta/mu-opioid, 1 µM, confirmation (AID 2461); settings: Fluo4 calcium fluorescence, at 1 µM; hits give high values
[3] = tested on: TRPC4 (transient receptor potential cation channel C4 beta), mouse; experiment: potentiation of DAMGO EC20 TRPC4 response – cell-based, second round, Fluo-4, HEK293 TRPC4beta/mu-opioid, 1 µM, confirmation (AID 2554;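 active = primary screen hit whose fluorescence ratio, in both repeats, exceeds the weak agonist control mean by 3 SD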); settings: DAMGO EC20, Fluo-4 calcium flux, at 1 µM; hits give high values
[4] = tested on: TRPC4 beta (transient receptor potential cation channel C4), mouse; experiment: potentiation of DAMGO EC20 TRPC4 response – cell-based, Fluo-4, HEK293 TRPC4beta/mu-opioid, confirmation (AID 2555;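 active = primary screen hit whose calcium fluorescence ratio, in both repeats, exceeds the weak agonist control mean by 3 SD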); settings: DAMGO EC20, Fluo-4 calcium flux, at 10 µM; hits give high values
[5] = target: Short transient receptor potential channel 4 (Mus musculus) (UniProt Q9QUQ5); experiment: blockers of DAMGO-evoked TRPC4 calcium flux – cell-based, Fluo4, HEK293 TRPC4beta/mu-opioid, confirmation (AID 2636;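 active = calcium signal cut by more than 3 SD below the full-agonist control yet still positive, in both repeats and the earlier primary screen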); settings: at 10 µM; hits give high values
[6] = target: Short transient receptor potential channel 4 (Mus musculus) (UniProt Q9QUQ5); experiment: blockers of DAMGO-evoked TRPC4 calcium flux – cell-based, second round, Fluo4, HEK293 TRPC4beta/mu-opioid, 1 µM, confirmation (AID 2637;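 active = calcium signal ratio cut to more than 3 SD under the fully stimulated control mean yet still positive, in both repeats and the primary screen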); settings: at 1 µM; hits give high values
[7] = target: Short transient receptor potential channel 4 (Mus musculus) (UniProt Q9QUQ5); experiment: calcium entry via TRPC4 opening agents – cell-based, HEK293 TRPC4/mu-opioid, Fluo-4 calcium, dose response (AID 434937;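 active = primary screen activator hit with a dose response curve and TRPC4 channel activation at any tested dose; inactive = no activation, no dose response, or not a primary hit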)
[8] = target: Short transient receptor potential channel 4 (Mus musculus) (UniProt Q9QUQ5); experiment: potentiation of DAMGO-evoked TRPC4 calcium signal – cell-based, HEK293 TRPC4/mu-opioid, Fluo-4 calcium, EC20 DAMGO, dose response (AID 434941;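 active = earlier screen potentiator hit that boosts the TRPC4 ion channel at some dose, with a dose response; inactive = no potentiation, no dose response, or not a prior hit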;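 note: calcium entry triggered by an EC20 dose of DAMGO at the co-expressed mu-opioid receptor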)
[9] = target: Short transient receptor potential channel 4 (Mus musculus) (UniProt Q9QUQ5); experiment: block of DAMGO-driven TRPC4 calcium entry – cell-based, HEK293 TRPC4/mu-opioid, Fluo-4 calcium, dose response (AID 434942;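 active = primary screen inhibitor hit that blocks the TRPC4 channel at some tested dose, yielding a dose curve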)
[10] = target: Short transient receptor potential channel 6 (Mus musculus) (UniProt Q61143); experiment: TRPC6 blockade by TRPC4 inhibitor hits – cell-based, HEK293, membrane potential dye, duplicate, selectivity assay for TRPC4 inhibitor project, confirmation (AID 434948;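 active = active in primary screen and both duplicates, each dropping signal beyond three positive-control SD with fluorescence still positive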); settings: HEK293 TRPC6, membrane potential dye fluorescence, at 10 µM, stimulated with maximal-effect acetylcholine; hits give high values
[11] = target: Short transient receptor potential channel 6 (Mus musculus) (UniProt Q61143); experiment: TRPC6 opening by TRPC4 activator hits – cell-based, HEK293, membrane potential dye, duplicate, selectivity assay for TRPC4 activator project, confirmation (AID 434950;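 active = membrane potential signal rise above negative control mean plus 3 SD in both duplicates, also active in the earlier TRPC4 screen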); settings: HEK293 TRPC6, membrane potential fluorescence, at 10 µM; activation: hits give high values; outcome: activation
[12] = target: Short transient receptor potential channel 6 (Mus musculus) (UniProt Q61143); experiment: positive modulators of mouse TRPC6 channel – HEK293 cells, membrane potential dye, duplicate, selectivity assay for TRPC4 potentiator project, confirmation (AID 434952;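 active = compound raising the membrane signal above positive-control mean plus 3 SD in both repeats, and a primary screen hit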); settings: HEK293 TRPC6, membrane potential dye fluorescence, at 10 µM, maximal acetylcholine added after compound; hits give high values
[13] = target: Short transient receptor potential channel 4 (Mus musculus) (UniProt Q9QUQ5); experiment: calcium flux activators in TRPC4/5HT1a cells, counter-screen for TRPC4 activator project, cell-based, second counter screen, HEK293 TRPC4/5HT1a, Fluo-4 (AID 434977;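 active = calcium signal rise above buffer-control mean plus 5 SD in both duplicates, and also a hit in the primary screen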); settings: Fluo-4 calcium flux, at 10 µM; hits give high values
[14] = serotonin-gated TRPC4 signal block – cell-based, second counter screen, HEK293 TRPC4/5HT1a, Fluo-4, counter-screen for TRPC4 inhibitor project, confirmation (AID 434978;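 active = primary screen active whose calcium signal fell more than 3 SD beyond the full-serotonin control mean in both duplicate plates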;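 note: serotonin given first at submaximal then at maximal dose after compound preincubation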); settings: Fluo-4 calcium flux, at 10 µM, serotonin added to trigger calcium flux; hits give high values
[15] = tested on: TRPC4 (mouse), co-expressed with 5HT1a in HEK293; experiment: enhancement of serotonin-evoked TRPC4 response – cell-based, second counter screen, HEK293 TRPC4/5HT1a, Fluo-4, counter-screen for TRPC4 potentiator project, confirmation (AID 434979;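 active = signal rise over 3 SD above mean of control wells given weak agonist, in both repeats and first screen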); settings: Fluo-4 calcium flux, at 10 µM, serotonin added at its EC20 dose; hits give high values
[16] = nonspecific calcium rise without TRPC4 – cell-based, HEK293 mu-opioid receptor line, counter-screen for TRPC4 activator project, confirmation (AID 449723;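 active = hit in primary screen, with calcium signal over 5 SD above buffer well mean in both duplicates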;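 note: counter screen cells carry the mu-opioid receptor alone and lack TRPC4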); settings: HEK293 mu-opioid cells, Fluo-4 calcium fluorescence, at 10 µM; hits give high values
[17] = nonspecific potentiation of DAMGO calcium response – cell-based, HEK293 mu-opioid receptor line, counter-screen for TRPC4 allosteric potentiator project, confirmation (AID 449724;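 active = calcium signal rise more than 3 SD above the low-dose agonist control mean, in both duplicate plates and the primary screen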); settings: HEK293 mu-opioid receptor cells, Fluo-4 calcium flux, at 10 µM, compound added before EC20 DAMGO stimulus; hits give high values

Short transient receptor potential channel 4 (Mus musculus), sequence (Q9QUQ5 whole entry, looked up): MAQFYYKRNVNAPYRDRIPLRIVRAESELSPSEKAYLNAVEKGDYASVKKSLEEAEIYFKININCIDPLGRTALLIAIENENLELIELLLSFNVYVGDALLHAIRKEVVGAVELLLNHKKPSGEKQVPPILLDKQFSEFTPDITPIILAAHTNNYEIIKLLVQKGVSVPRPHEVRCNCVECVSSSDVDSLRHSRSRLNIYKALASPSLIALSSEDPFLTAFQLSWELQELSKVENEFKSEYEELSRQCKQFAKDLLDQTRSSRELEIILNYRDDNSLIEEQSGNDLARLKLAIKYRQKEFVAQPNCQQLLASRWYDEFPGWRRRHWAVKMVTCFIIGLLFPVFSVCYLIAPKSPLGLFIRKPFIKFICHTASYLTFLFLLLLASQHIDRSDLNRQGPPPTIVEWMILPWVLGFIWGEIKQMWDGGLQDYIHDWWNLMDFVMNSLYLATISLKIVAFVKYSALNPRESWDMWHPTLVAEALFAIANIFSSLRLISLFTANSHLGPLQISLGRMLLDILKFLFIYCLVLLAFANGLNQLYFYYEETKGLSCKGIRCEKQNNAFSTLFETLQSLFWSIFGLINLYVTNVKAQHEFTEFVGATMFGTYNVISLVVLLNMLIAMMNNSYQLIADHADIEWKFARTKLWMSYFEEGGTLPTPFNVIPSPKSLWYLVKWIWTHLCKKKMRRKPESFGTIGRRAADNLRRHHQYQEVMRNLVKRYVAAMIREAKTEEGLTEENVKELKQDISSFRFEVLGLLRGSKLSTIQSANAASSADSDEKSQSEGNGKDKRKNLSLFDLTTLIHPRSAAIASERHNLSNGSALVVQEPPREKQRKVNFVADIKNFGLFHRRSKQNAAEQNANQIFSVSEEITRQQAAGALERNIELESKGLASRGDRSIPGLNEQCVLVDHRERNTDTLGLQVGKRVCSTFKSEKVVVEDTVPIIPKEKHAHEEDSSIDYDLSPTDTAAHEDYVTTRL
Short transient receptor potential channel 6 (Mus musculus), sequence (Q61143 whole entry, looked up): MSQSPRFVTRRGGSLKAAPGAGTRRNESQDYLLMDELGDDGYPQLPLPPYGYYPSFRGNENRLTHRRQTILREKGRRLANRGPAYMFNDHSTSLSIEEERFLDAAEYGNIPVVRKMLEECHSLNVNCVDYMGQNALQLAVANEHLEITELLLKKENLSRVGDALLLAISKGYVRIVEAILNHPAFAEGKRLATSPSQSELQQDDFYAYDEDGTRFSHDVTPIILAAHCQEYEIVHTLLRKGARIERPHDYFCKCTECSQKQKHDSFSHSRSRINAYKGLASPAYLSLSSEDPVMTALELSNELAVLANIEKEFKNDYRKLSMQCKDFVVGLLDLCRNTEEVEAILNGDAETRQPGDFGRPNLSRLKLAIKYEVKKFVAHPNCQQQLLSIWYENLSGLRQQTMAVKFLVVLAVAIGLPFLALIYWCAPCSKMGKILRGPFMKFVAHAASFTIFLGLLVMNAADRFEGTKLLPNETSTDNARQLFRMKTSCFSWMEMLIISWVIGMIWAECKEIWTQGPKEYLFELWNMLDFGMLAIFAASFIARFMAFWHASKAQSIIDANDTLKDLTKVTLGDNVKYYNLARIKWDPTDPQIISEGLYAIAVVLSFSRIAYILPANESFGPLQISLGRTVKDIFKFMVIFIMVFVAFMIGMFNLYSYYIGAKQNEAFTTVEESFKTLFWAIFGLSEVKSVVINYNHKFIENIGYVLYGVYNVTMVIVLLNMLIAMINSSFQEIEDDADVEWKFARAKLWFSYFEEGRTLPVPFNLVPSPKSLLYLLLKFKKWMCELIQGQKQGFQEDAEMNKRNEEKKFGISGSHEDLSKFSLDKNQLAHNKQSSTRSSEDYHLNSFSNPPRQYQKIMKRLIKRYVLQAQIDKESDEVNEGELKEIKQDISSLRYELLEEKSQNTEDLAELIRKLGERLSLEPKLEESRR

With COc1cc(Br)cc(C2C3=C(CCCC3=O)N(c3ccc(F)cc3)C3=C2C(=O)CCC3)c1O the outcome [1] was “inactive”, the outcome [2] was “inactive” and the outcome [3] was “inactive”. The potentiation [4] was 29% (active), the outcome [5] was “inactive” and the outcome [6] was “inactive”. For the same molecule, the outcome [7] was “inactive”, the outcome [8] was “inactive” and the outcome [9] was “inactive”. The outcome [10] was “inactive”, the outcome [11] was “inactive” and the outcome [12] was “inactive”. The outcome [13] was “inactive”, the outcome [14] was “inactive” and the potentiation [15] was 31.7% (active). For the same molecule, the outcome [16] was “inactive” and the outcome [17] was “inactive”.
With O=[N+]([O-])c1ccc(CN2CCN(c3nc4ccccc4s3)CC2)cc1 the outcome [1] was “inactive”, the outcome [2] was “inactive” and the outcome [3] was “inactive”. For the same molecule, the potentiation [4] was 7% (active), the outcome [5] was “inactive” and the outcome [6] was “inactive”. The outcome [7] was “inactive”, the outcome [8] was “inactive” and the outcome [9] was “inactive”. For the same molecule, the outcome [10] was “inactive”, the outcome [11] was “inactive” and the outcome [12] was “inactive”. The outcome [13] was “inactive”, the outcome [14] was “inactive” and the potentiation [15] was 17.5% (active). The outcome [16] was “inactive” and the outcome [17] was “inactive”.
For COc1ccc2sc(N(CCCN(C)C)C(=O)c3ccc(S(=O)(=O)N4CCCc5ccccc54)cc3)nc2c1, the outcome [1] was “inactive”, the outcome [2] was “inactive” and the outcome [3] was “inactive”. For the same molecule, the potentiation [4] was 28% (active), the outcome [5] was “inactive” and the outcome [6] was “inactive”. The outcome [7] was “inactive”, the outcome [8] was “inactive” and the outcome [9] was “inactive”. The outcome [10] was “inactive”, the outcome [11] was “inactive” and the outcome [12] was “inactive”. For the same molecule, the outcome [13] was “inactive”, the outcome [14] was “inactive” and the potentiation [15] was 80% (active). For the same molecule, the outcome [16] was “inactive” and the outcome [17] was “inactive”.
In the case of COc1ccccc1CC(=O)N1CCN(S(=O)(=O)c2ccccc2)CC1, the outcome [1] is reported as “inactive”, the outcome [2] is reported as “inactive” and the outcome [3] is reported as “inactive”. For the same molecule, the potentiation [4] was 24% (active), the outcome [5] was “inactive” and the outcome [6] was “inactive”. For the same molecule, the outcome [7] was “inactive”, the outcome [8] was “inactive” and the outcome [9] was “inactive”. The outcome [10] was “inactive”, the outcome [11] was “inactive” and the outcome [12] was “inactive”. The outcome [13] was “inactive”, the outcome [14] was “inactive” and the potentiation [15] was 44.4% (active). The outcome [16] was “inactive” and the outcome [17] was “inactive”.
For COc1ccc(CNC(=O)C(C)NCc2ccc(S(N)(=O)=O)cc2)cc1 (stereo unspecified), the outcome [1] was “inactive”, the outcome [2] was “inactive” and the outcome [3] was “inactive”. For the same molecule, the outcome [4] was “inactive”, the outcome [5] was “inactive” and the outcome [6] was “inactive”. The outcome [7] was “inactive”, the outcome [8] was “inactive” and the outcome [9] was “inactive”. For the same molecule, the outcome [10] was “inactive”, the outcome [11] was “inactive” and the outcome [12] was “inactive”. For the same molecule, the outcome [13] was “inactive”, the outcome [14] was “inactive” and the outcome [15] was “inactive”. The outcome [16] was “inactive” and the outcome [17] was “inactive”.
For NCC(c1ccc(Cl)cc1Cl)c1c[nH]c2ccccc12 (stereo unspecified), the outcome [1] was “inactive”, the outcome [2] was “inactive” and the outcome [3] was “inactive”. The outcome [4] was “inactive”, the outcome [5] was “inactive” and the outcome [6] was “inactive”. The outcome [7] was “inactive”, the outcome [8] was “inactive” and the outcome [9] was “inactive”. For the same molecule, the outcome [10] was “inactive”, the outcome [11] was “inactive” and the outcome [12] was “inactive”. For the same molecule, the outcome [13] was “inactive”, the outcome [14] was “inactive” and the potentiation [15] was 18.9% (active). For the same molecule, the outcome [16] was “inactive” and the outcome [17] was “inactive”.
In the case of CC(=O)c1cccc(Nc2cc(C)nc3c(C)cc(C)cc23)c1, the outcome [1] is reported as “inactive”, the outcome [2] is reported as “inactive” and the outcome [3] is reported as “inactive”. For the same molecule, the outcome [4] was “inactive”, the outcome [5] was “inactive” and the outcome [6] was “inactive”. For the same molecule, the outcome [7] was “inactive”, the outcome [8] was “inactive” and the outcome [9] was “inactive”. The inhibition [10] was 25.5% (active), the outcome [11] was “inactive” and the outcome [12] was “inactive”. For the same molecule, the outcome [13] was “inactive”, the outcome [14] was “inactive” and the outcome [15] was “inactive”. The outcome [16] was “inactive” and the outcome [17] was “inactive”.
For Cc1ccc(Cn2c(=N)c(C(=O)NCCN3CCOCC3)cc3c(=O)n4ccccc4nc32)cc1, the outcome [1] was “inactive”, the outcome [2] was “inactive” and the outcome [3] was “inactive”. The potentiation [4] was 31% (active), the outcome [5] was “inactive” and the outcome [6] was “inactive”. The outcome [7] was “inactive”, the outcome [8] was “inactive” and the outcome [9] was “inactive”. For the same molecule, the outcome [10] was “inactive”, the outcome [11] was “inactive” and the outcome [12] was “inactive”. The outcome [13] was “inactive”, the outcome [14] was “inactive” and the outcome [15] was “inactive”. The outcome [16] was “inactive” and the outcome [17] was “inactive”.
In the case of CC(CCc1ccc(O)cc1)N(C)CCc1ccccc1 (stereo unspecified), the outcome [1] is reported as “inactive”, the outcome [2] is reported as “inactive” and the outcome [3] is reported as “inactive”. For the same molecule, the outcome [4] was “inactive”, the outcome [5] was “inactive” and the outcome [6] was “inactive”. For the same molecule, the outcome [7] was “inactive”, the outcome [8] was “inactive” and the outcome [9] was “inactive”. For the same molecule, the outcome [10] was “inactive”, the outcome [11] was “inactive” and the outcome [12] was “inactive”. For the same molecule, the outcome [13] was “inactive”, the outcome [14] was “inactive” and the outcome [15] was “inactive”. For the same molecule, the outcome [16] was “inactive” and the outcome [17] was “inactive”.
For COc1ccc(CNc2ccc(Cl)cc2)cc1Cn1ccnc1, the outcome [1] was “inactive”, the outcome [2] was “inactive” and the outcome [3] was “inactive”. The outcome [4] was “inactive”, the outcome [5] was “inactive” and the outcome [6] was “inactive”. The outcome [7] was “inactive”, the outcome [8] was “inactive” and the outcome [9] was “inactive”. For the same molecule, the outcome [10] was “inactive”, the outcome [11] was “inactive” and the outcome [12] was “inactive”. The outcome [13] was “inactive”, the outcome [14] was “inactive” and the outcome [15] was “inactive”. For the same molecule, the outcome [16] was “inactive” and the outcome [17] was “inactive”.
With CC(C)n1c(SCC(=O)N2c3ccccc3Sc3ccccc32)nc2c1c(=O)n(C)c(=O)n2C the outcome [1] was “inactive”, the outcome [2] was “inactive” and the outcome [3] was “inactive”. The outcome [4] was “inactive”, the outcome [5] was “inactive” and the outcome [6] was “inactive”. For the same molecule, the outcome [7] was “inactive”, the outcome [8] was “inactive” and the outcome [9] was “inactive”. The outcome [10] was “inactive”, the outcome [11] was “inactive” and the outcome [12] was “inactive”. The outcome [13] was “inactive”, the outcome [14] was “inactive” and the potentiation [15] was 50.7% (active). The outcome [16] was “inactive” and the outcome [17] was “inactive”.
For COc1ccc(S(=O)(=O)n2nc(OC(=O)c3ccccc3Br)cc2N)cc1, the outcome [1] was “inactive”, the outcome [2] was “inactive” and the outcome [3] was “inactive”. For the same molecule, the outcome [4] was “inactive”, the outcome [5] was “inactive” and the outcome [6] was “inactive”. The outcome [7] was “inactive”, the outcome [8] was “inactive” and the outcome [9] was “inactive”. For the same molecule, the outcome [10] was “inactive”, the outcome [11] was “inactive” and the outcome [12] was “inactive”. The outcome [13] was “inactive”, the outcome [14] was “inactive” and the outcome [15] was “inactive”. The outcome [16] was “inactive” and the outcome [17] was “inactive”.
In the case of Cc1cc(C)c(C(=O)c2ccc(C(=O)N3CCCCC3)cc2)c(C)c1, the outcome [1] is reported as “inactive”, the outcome [2] is reported as “inactive” and the outcome [3] is reported as “inactive”. For the same molecule, the outcome [4] was “inactive”, the outcome [5] was “inactive” and the outcome [6] was “inactive”. The outcome [7] was “inactive”, the outcome [8] was “inactive” and the outcome [9] was “inactive”. For the same molecule, the outcome [10] was “inactive”, the outcome [11] was “inactive” and the outcome [12] was “inactive”. The outcome [13] was “inactive”, the outcome [14] was “inactive” and the outcome [15] was “inactive”. For the same molecule, the outcome [16] was “inactive” and the outcome [17] was “inactive”.

From PubChem BioAssay
